APP 5'UTR act – activates APP 5'UTR luciferase reporter | activation, % at 2 µM | actives 1% (n = 190,000) | AID 1276 | SH-SY5Y APP 5'UTR luciferase reporter, luminescence; zero percent = DMSO vehicle wells;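 active means activation above a set limit, based on mean plus 3 SD of controls, cut at about 140% in these data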
NF-kB expr up – raises NF-kB expression in human neuronal cells; NF-kB reporter expression; hits give high values; fold change at 12.5 µM; actives 1.6% (n = 190,000); AID 1239; in the data active means fold change above about 3.3
ssDAF-12 act – activates DAF-12 receptor from parasite S. stercoralis | HEK293 ssDAF-12/GRIP1 lit1-tk-luc reporter, luminescence; % of 3 µM dafachronic acid response | activation, % at 6.8 µM | actives 1% (n = 370,000) | AID 652126;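 active means activation above the mean over all tested compounds plus 3 SD, cut at about 0.9% in these data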
hgDAF12 agonist – agonists of H. glycines DAF-12 nuclear receptor; actives 1.8% (n = 370,000); AID 687014; HEK293 GAL4-hgDAF12 UAS-luciferase reporter, agonist luminescence; normalized to butyrate control; activation, % at 6.8 µM;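 active means activation above a cutoff set at the mean of all screened compounds plus 3 SD, cut at about 10% in these data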
hcDAF12 agonist – activates DAF-12 receptor from parasite H. contortus; HEK293 hcDAF-12 lit1-tk-luc reporter, luminescence; 0% DMSO, 100% Δ7-dafachronic acid; activation, % at 6.8 µM; actives 1.4% (n = 370,000); AID 652067;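 active means activation above the mean of all tested compounds plus 3 SD, cut at about 5.5% in these data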
LXR ag – LXR-beta agonism as hcDAF-12 counter-screen; HEK293 Gal4-LXR tk-luc reporter, luminescence, 24 h; normalized: DMSO 0%, positive control 100%; 3,400 tested, under 10 active; AID 743027; activation, % at 6.8 µM; shares compounds with hcDAF12 agonist;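 active means mean percent activation of the reporter above a cutoff set as the average over tested compounds plus their standard deviation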
Target sequence (P55055 whole entry, looked up, the tested form may be a part): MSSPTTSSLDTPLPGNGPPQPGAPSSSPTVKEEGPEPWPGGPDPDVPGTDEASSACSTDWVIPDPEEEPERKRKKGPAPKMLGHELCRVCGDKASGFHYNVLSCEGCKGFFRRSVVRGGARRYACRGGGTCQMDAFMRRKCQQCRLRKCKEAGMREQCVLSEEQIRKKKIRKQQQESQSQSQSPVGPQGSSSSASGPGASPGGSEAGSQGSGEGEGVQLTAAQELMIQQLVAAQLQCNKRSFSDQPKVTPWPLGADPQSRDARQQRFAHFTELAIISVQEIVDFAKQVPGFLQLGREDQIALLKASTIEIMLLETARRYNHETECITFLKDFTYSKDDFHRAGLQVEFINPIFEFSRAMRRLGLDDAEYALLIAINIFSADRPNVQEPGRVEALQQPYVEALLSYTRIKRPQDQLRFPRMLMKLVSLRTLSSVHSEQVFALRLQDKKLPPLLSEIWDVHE
hcDAF12 conf – hcDAF-12 agonism, confirmation assay; actives 61% (n = 3,400); HEK293 hcDAF-12 lit1-tk-luc reporter, luminescence; % of Δ7-dafachronic acid response; shares compounds with hcDAF12 agonist; activation, % at 6.8 µM; AID 743032;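 active means mean activation across triplicate tests above the threshold derived from the earlier primary screen, cut at about 5.5% in these data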
Large screens that a line does not name were inactive (follow-up assays come after a bar, where shown). A selection: hits, their analogues and other compounds. The true share with any hit is near 3.4%.

Nc1ccccc1NC1=CC(=O)CC(c2ccccc2)C1 (centres undefined)	none (no result: ssDAF-12 act, hgDAF12 agonist, hcDAF12 agonist)
COc1ccc(CCNC(=O)CCNC(=O)c2ccco2)cc1	hcDAF12 agonist 6.8 (no result: APP 5'UTR act, NF-kB expr up) | LXR ag inactive | hcDAF12 conf inactive
Cc1ccc(NC(=O)C(C)OC(=O)c2n[nH]c3ccccc23)cc1 (centres undefined)	none (no result: APP 5'UTR act, NF-kB expr up)
Cc1ccc(C(=O)NC2CCCCN(C(C)C)C2=O)cc1 (centres undefined)	none (no result: APP 5'UTR act, NF-kB expr up)
Cc1ccc(C2CCC3(CCC(=O)N3CCOC(=O)Nc3cccc(C#N)c3)CC2)cc1 (centres undefined)	none (no result: APP 5'UTR act, NF-kB expr up)
C=C1C(=O)[C@]23C[C@H]1CC[C@H]2[C@]1(C)CCC[C@@](C)(C(=O)OC)[C@H]1C[C@@H]3O	none (no result: APP 5'UTR act, NF-kB expr up)
CCCc1cc(=O)n2[nH]c(-c3cccc(Br)c3)cc2n1	hcDAF12 agonist 7.7 (no result: APP 5'UTR act, NF-kB expr up) | LXR ag inactive | hcDAF12 conf 7.3
Cc1ccc(C(=O)Nc2nc3ccccc3n2CCN2CCCC2)cc1	ssDAF-12 act 2.7, hgDAF12 agonist 14.1, hcDAF12 agonist 9.1 | LXR ag inactive | hcDAF12 conf 8.5
O=C(NC1=NCCS1)c1cc2ccccc2o1	NF-kB expr up 4.77, hgDAF12 agonist 11.0, hcDAF12 agonist 7.0 | LXR ag inactive | hcDAF12 conf 6.2
CN(C)c1cccc(NC(=O)c2ccco2)c1	hcDAF12 agonist 6.7 | LXR ag inactive | hcDAF12 conf inactive
COc1cccc(NC(=O)C(Cc2ccccc2)NC(=O)C2CCC(C)CC2)c1 (centres undefined)	hcDAF12 agonist 8.6 | LXR ag inactive | hcDAF12 conf inactive
Cn1c(=O)c(/C=C/c2ccccc2)nc2ccccc21	APP 5'UTR act 138.4, NF-kB expr up 4.2, ssDAF-12 act 2.4, hgDAF12 agonist 23.3, hcDAF12 agonist 13.0 | LXR ag inactive | hcDAF12 conf 15.7
Cc1nc2cc(NC(=O)CCS(=O)(=O)c3ccccc3)ccc2s1	hgDAF12 agonist 11.5, hcDAF12 agonist 7.8 | LXR ag inactive | hcDAF12 conf inactive
CC(CCN1CCC(C(O)(c2ccccc2)c2ccccc2)CC1)Oc1cccc(F)c1 (centres undefined)	hcDAF12 agonist 11.3 (no result: APP 5'UTR act, NF-kB expr up) | LXR ag inactive | hcDAF12 conf inactive
O=C(Nc1nc(-c2ccc3c(c2)OCO3)cs1)C1COc2ccccc2O1 (centres undefined)	none
Cc1ccc(C(=O)Cc2nc3ccccc3[nH]2)cc1	none (no result: APP 5'UTR act, NF-kB expr up)
O=C(c1cc(C2CC2)on1)N(C1CCCCC1)C1CCCCC1	none (no result: APP 5'UTR act, NF-kB expr up)
CC(C)(N[C@@H](Cc1c[nH]c2ccccc12)C(=O)NCCc1c[nH]c2ccccc12)C(=O)NC1CCCCC1	none (no result: APP 5'UTR act, NF-kB expr up)
O=C(N/N=C/c1coc2ccccc2c1=O)c1cn(-c2ccccc2)nc1-c1ccccc1	none
CN(C)c1ccc(C(=O)Nc2nc3c(s2)CCCC3)cc1	hgDAF12 agonist 12, hcDAF12 agonist 7.7 | LXR ag inactive | hcDAF12 conf 8.4
Cc1ccc2nc(-c3ccc(O)c(O)c3)cn2c1	hcDAF12 agonist 9.4 (no result: APP 5'UTR act, NF-kB expr up) | LXR ag inactive | hcDAF12 conf 9.9
CC(C)C(=O)Oc1ccc(CO)cc1[C@H](CCN(C(C)C)C(C)C)c1ccccc1	none (no result: APP 5'UTR act, NF-kB expr up)
CC1(C)CC(=O)C=C(Nc2ccccc2NC(=O)c2cc(Cl)ccc2F)C1	none (no result: APP 5'UTR act, NF-kB expr up)
Cc1ccc(C(=O)NC(=S)c2c(C)cc3ccccn23)cc1	ssDAF-12 act 4.1, hgDAF12 agonist 11.8, hcDAF12 agonist 7.5 (no result: APP 5'UTR act, NF-kB expr up) | LXR ag inactive | hcDAF12 conf 8.5
COc1cc(N=Nc2cccc(S(N)(=O)=O)c2)c2ccccc2c1N	hcDAF12 agonist 9.2 (no result: APP 5'UTR act, NF-kB expr up) | LXR ag inactive | hcDAF12 conf inactive
Nc1nc(-c2ccccc2)nc2sc3c(c12)CCCC3	APP 5'UTR act 180.4, NF-kB expr up 10.6, ssDAF-12 act 3.0, hgDAF12 agonist 18.0, hcDAF12 agonist 20.7 | LXR ag inactive | hcDAF12 conf 17.3
COc1ccc(CN(C)S(=O)(=O)c2nnc(NC(=O)c3ccccc3OC)s2)cc1OC	hcDAF12 agonist 7.7 (no result: APP 5'UTR act, NF-kB expr up) | LXR ag inactive | hcDAF12 conf inactive
CCCCN(C)Cc1c(C(=O)N2CCc3ccccc3C2)nc2ccc(Cl)cn12	none
CCC[C@H]1[C@@H](NC(=O)C2CCC2)CC[C@@]23CCCN2C(=O)CCC[C@@H]13	none (no result: APP 5'UTR act, NF-kB expr up)
CC1=NN(C(N)=S)C(=O)C1N=Nc1ccc(C)cc1C (centres undefined)	ssDAF-12 act 1.2, hgDAF12 agonist 11, hcDAF12 agonist 12 | LXR ag inactive | hcDAF12 conf 13
CC(C)CN1C(=O)c2ccc(NC(=O)C3CC3)cc2C1=O	none (no result: APP 5'UTR act, NF-kB expr up)
Cc1cc2ccccn2c1C(=O)Nc1cccc(Cl)c1	hcDAF12 agonist 7.0 | LXR ag inactive | hcDAF12 conf 6.1
COc1ccc(-c2cc(=O)c3ccccc3s2)cc1	NF-kB expr up 5.6, ssDAF-12 act 0.9, hgDAF12 agonist 22, hcDAF12 agonist 16 | LXR ag inactive | hcDAF12 conf 10
C#CCSc1nnnn1-c1ccc(Br)c(C)c1	hcDAF12 agonist 10.0 (no result: APP 5'UTR act, NF-kB expr up) | LXR ag inactive | hcDAF12 conf inactive
CCc1ccc(NCc2nc3ccccc3c(=O)[nH]2)cc1	ssDAF-12 act 2.4, hgDAF12 agonist 15.1, hcDAF12 agonist 11.0 | LXR ag inactive | hcDAF12 conf 7.6
O=C(Nc1ccc2[nH]ccc2c1)c1ccccc1	hgDAF12 agonist 12.4, hcDAF12 agonist 9.2 (no result: APP 5'UTR act, NF-kB expr up) | LXR ag inactive | hcDAF12 conf 9.5
Cc1ccc2[nH]c(=O)c(CN(Cc3ccccc3)Cc3nnnn3C3CCCC3)cc2c1	ssDAF-12 act 2.5, hcDAF12 agonist 13.7 | LXR ag inactive | hcDAF12 conf inactive
O=C(Nc1cccnc1)c1cc(-c2ccccc2)on1	none
O=C1Cc2ccccc2C(=O)N1CCc1ccccc1	hcDAF12 agonist 6.9 | LXR ag inactive | hcDAF12 conf inactive
COC(=O)c1cc(NC(=O)c2cc3ccccc3o2)cc(C(=O)OC)c1	none (no result: APP 5'UTR act, NF-kB expr up)
Cc1cc(C)c(S(=O)(=O)/N=C2\C=C(NS(=O)(=O)c3ccccc3)C(=O)c3ccccc32)c(C)c1	ssDAF-12 act 0.9, hcDAF12 agonist 8.0 (no result: APP 5'UTR act, NF-kB expr up) | LXR ag inactive | hcDAF12 conf inactive
Fc1ccc(-c2cn3cc(C(F)(F)F)cc(Cl)c3n2)cc1	APP 5'UTR act 167.9, NF-kB expr up 7.29, ssDAF-12 act 3.7, hgDAF12 agonist 11.9, hcDAF12 agonist 18.9 | LXR ag inactive | hcDAF12 conf 22.5
Cn1c(-c2ccc(N)cc2)nc2ccccc21	none
Cc1ccc(Cc2c(-c3ccco3)nc3c4ccccc4ccn23)cc1	none (no result: APP 5'UTR act, NF-kB expr up)
COc1cc2c(cc1NC(=O)CSc1nnc(-c3cccnc3)n1-c1ccc(Br)cc1)oc1ccccc12	none (no result: APP 5'UTR act, NF-kB expr up)

Screening results from PubChem BioAssay.
